# Screens as filed in PubChem BioAssay.
# An excerpt weighted towards active compounds, which were near 8.3% of everything screened.
# RORg inh: ROR gamma (mouse) transcription inhibition; Potency, µM (doses to about 53.6 µM), actives largely listed as inhibitors; actives 5.4% (n = 310,000); Drosophila S2 Gal4-RORgamma UAS-luciferase reporter, 20 h; P51450; also: nearly all actives have a fitted effect of over 60% in size
# Target sequence (P51450 whole entry, looked up, the tested form may be a part): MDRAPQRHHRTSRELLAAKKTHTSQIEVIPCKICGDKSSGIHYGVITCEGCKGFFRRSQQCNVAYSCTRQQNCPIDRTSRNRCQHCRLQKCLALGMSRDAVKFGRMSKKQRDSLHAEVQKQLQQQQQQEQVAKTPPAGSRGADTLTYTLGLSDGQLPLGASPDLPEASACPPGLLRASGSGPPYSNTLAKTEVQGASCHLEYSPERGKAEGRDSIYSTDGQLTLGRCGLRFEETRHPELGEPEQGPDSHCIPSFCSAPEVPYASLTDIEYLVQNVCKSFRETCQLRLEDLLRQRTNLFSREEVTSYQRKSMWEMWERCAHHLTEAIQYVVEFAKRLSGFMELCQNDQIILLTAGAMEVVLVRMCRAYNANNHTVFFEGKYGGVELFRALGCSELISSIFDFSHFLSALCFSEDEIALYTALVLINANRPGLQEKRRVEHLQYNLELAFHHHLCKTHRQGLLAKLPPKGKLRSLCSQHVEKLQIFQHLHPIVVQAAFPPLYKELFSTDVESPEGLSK
#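 Schneider cells (Drosophila), stable Gal4 DBD–ROR gamma + UAS-luc; 1 hr cmpd preincubation; Cu2+ induction 700 uM final; 20 hr ambient; luminescence.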
# MCF10A rereplic: inducers of DNA re-replication in MCF 10A breast cells; MCF 10A DNA re-replication, Hoechst nuclear intensity, 48 h; Potency, µM (titrated, usually from 46.1 µM), hits mostly activators; actives 2.9% (n = 350,000); AID 624296; also: nearly all actives have a fitted effect of over 50% in size
# SW480 rereplic: DNA re-replication induction in SW480 cells | SW480 DNA re-replication, Hoechst DNA content imaging, 48 h | Potency, µM (series often up to 46.1 µM), usual class: activators | actives 1.8% (n = 340,000); also: nearly all actives have a fitted effect of over 55% in size
#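 Compounds, transferred as 23 nL by pin tool, were incubated with cells for 48 hr; DNA content per nucleus was then quantified by Hoechst staining and fluorescence plate imaging.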
# VP16 counter: counter-screen for ROR gamma inhibitors: Gal4-VP16 reporter; Drosophila S2 Gal4-VP16 UAS-luciferase, luminescence, 20 h; Potency, µM (series often up to 53.6 µM), hits mostly inhibitors; actives 3.5% (n = 310,000);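 also: Gal4-VP16 expression switched on by copper sulfate through the metallothionein promoter; nearly all actives have a fitted effect of over 50% in size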
# Chronic BCR inh: blocks chronic active B-cell receptor signaling; actives 0.05% (n = 340,000); Potency, µM (highest dose often 46.1 µM), hits mostly inhibitors; ABC-DLBCL IkBa-CBG/CBR reporter, luminescence ratio, 4 h; active = well fitted inhibition curve with a large enough effect in the signal ratio, with a control signal flat, not every such curve was filed as active; inconclusive = small, poorly fitted or top-dose-only effect, or effect the other way, or a change in a side signal; the % refers to the signal ratio
#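 TMD8 human ABC-DLBCL cells with doxycycline-inducible IκBα–green luciferase fusion and unfused red luciferase, in 0.5% FBS medium; compounds up to 46 uM, 4 h at 37C. Green/red luminescence ratio, filter-overlap corrected, fitted to concentration-response curves.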
# Giardia kill: kills Giardia lamblia; Giardia lamblia trophozoite viability; activity change, % at 7.66 µM, hits read low; actives 0.15% (n = 340,000); AID 540267; in the data active = activity change below about -80%; inconclusive = between about -30% and that limit;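 also: parasites exposed to compound for two days anaerobically before the ATP read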
#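 Trophozoite viability was measured as ATP-dependent luminescence, read 15-30 min after reagent addition. Before that, parasites at 100 cells/well were exposed to compounds for 48 h, anaerobically, at 37 deg C.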
# Numbers stand for hits; n = inactive; u = inconclusive; x = not tested or not shown; [ ] = another dose, or the depositor's remark. Unless noted, calls follow the shape of the dose curve; as a rule, active = well fitted curve in the direction sought with a large enough effect; inconclusive = small, poorly fitted or top-dose-only effect, or another doubt; inactive = no such curve, though single readings can be large; an effect the other way counts as inactive or inconclusive.
SMILES,RORg inh,MCF10A rereplic,SW480 rereplic,VP16 counter,Chronic BCR inh,Giardia kill
O=C(Cc1ccccc1)NCC(=O)OCC(=O)c1ccc(Cl)cc1,n,n,n,n,n,n
Cc1ccc2c(Cl)c(C(=O)N/N=C/c3cccn3C)sc2c1,1.3µM,21µM,n,1.6µM,n,n
CCCCCCCCC(=O)N/N=C(\C)c1ccc(O)cc1O,3.5µM,u,u,u,n,n
O=C(Nc1nc(-c2ccccn2)cs1)c1ccc([N+](=O)[O-])o1,u,2.31µM,u,u,u,u
COc1cc(C(=O)Nc2nnc(C)s2)cc(OC)c1OC,7.1µM,n,n,n,n,n
C=CCn1c(-c2cccc(Cl)c2)n[nH]c1=S,3.98µM,n,n[9.22 µM],7.08µM,n,n
C=CC[n+]1c(-c2ccccc2)csc1NC(C)(C)C,n,n,n,n,n,n
O=S(=O)(Nc1cccc(-c2nnco2)c1)c1ccc(F)cc1F,n,n,n,n,u,n
Cc1cc(-c2ccccc2)nc(SCC(=O)c2cccc([N+](=O)[O-])c2)n1,n,u,16µM,n,n,n
COc1ccc(/C=N/Nc2cc(C)nc3ccc(OC)cc23)c(OC)c1,11.2µM,u,23.1µM,10µM,u,n
CCn1c2ccccc2c2cc(NC(C)=O)ccc21,n,n,n,n,u,n
CCOc1ccccc1N(C)C(=O)c1sc2ncn(CC(=O)N3CCCCC3C)c(=O)c2c1C (centres undefined),n,n,n,n,n,n
CCOc1cc(N2CCOCC2)c(OCC)cc1NC(=O)c1ccc(F)c(S(=O)(=O)N2CCOCC2)c1,x,n,n,x,n,n
CNC(=S)N/N=C(\C)c1ccc(N2CCOCC2)cc1,7.94µM,u,n,u,u,n
CCOc1ccc(-n2ccnc2SCC(=O)N2CCCc3ccccc32)cc1,7.08µM,n,n,u,n,n
CCN(CC(=O)Nc1cccc(Br)c1)Cc1nc2ccccc2c(=O)[nH]1,4µM,n,n,7.1µM,n,n
CCOc1ccc(-n2cc(-c3ccccc3)c3c(NC4CCCC4)ncnc32)cc1,x,x,x,x,n,x
CC1=NN(C(=O)COc2cc(C)ccc2C(C)C)C(O)(c2ccccc2)C1 (centres undefined),11µM,u,n,18µM,n,n
COc1ccc(/C=C2\C(=O)ON=C2c2ccccc2)cc1OC,13µM,n,n,11µM,n,n
Cc1cccc(NC(=O)NNC(=O)c2cc(-c3ccccc3Cl)nc3ccccc23)c1,n,u,n,n,u,n
CCOc1ccc(-c2cc(CCCC(=O)NCc3ccc(C)cc3)no2)cc1,1.26µM,n,n,u,u,n
C=CCn1c(CCC(=O)O)ccc1-c1ccc(OC)cc1,n,n,n,n,u,n
COc1cccc(C=O)c1OC(=O)N1CCOCC1,n,n,n,n,n,n
Cc1cc(NC(=S)N(CCN2CCOCC2)Cc2ccccc2F)ccc1Cl,10µM,n,n,u,n,n
CCOc1cc(NC(=S)NCC2CCCO2)c(OCC)cc1NC(=O)c1ccc(C)cc1 (centres undefined),3.16µM,n,n,3.98µM,n,n
SMILES,RORg inh,MCF10A rereplic,SW480 rereplic,VP16 counter,Chronic BCR inh,Giardia kill
C#CCNC(=O)C1=C[C@H](c2ccc(C#C)cc2)C[C@H](OCc2ccc(CO)cc2)O1,x,n,u,x,x,n
COc1cccc(CNC(=S)Nc2cc(C)cc(C)c2)c1,4.47µM,n,n,n[10 µM],n,n
Cn1cccc1C(=O)N1CCC2(CC1)CCN(c1cccc(-c3ccccc3)c1)CC2,n,x,x,n,x,x
O=C(NCCC1CCCCN1S(=O)(=O)c1ccccc1)C(=O)Nc1ccc(F)cc1F (centres undefined),x,18µM,u,x,u,u
COc1cc2nc(SCC(=O)c3ccc(Br)cc3)n3nc(C)nc3c2cc1OC,13µM,n,n,u,n,n
Cn1c(N)c(C(=O)COC(=O)CNC(=O)c2ccccc2Cl)c(=O)n(C)c1=O,x,n,n,x,n,n
O=C(NCC1CCCO1)c1ccc2c(=O)n(Cc3cccc(Br)c3)c(=S)[nH]c2c1 (centres undefined),n,u,n,n,n,n
O=C(Nc1cc(Cl)cc(Cl)c1)c1cc(S(=O)(=O)N2CCc3ccccc3C2)ccc1F,x,x,x,x,n,x
COc1ccc(NC(=O)c2cc(-c3ccncc3)nc3ccc(Br)cc23)cc1OC,u,u,u,20µM,n,n
COc1ccc(NC(=O)c2ccc(C)cc2)cc1,n[1.91 µM],n,n,u,n,n
Fc1ccc(N2CCN(c3nc(CN4CCOCC4)nc4scc(-c5ccccc5)c34)CC2)cc1,10µM,u,n,n,n,n
FC(F)(F)c1nc(-c2cccs2)ncc1-c1nnnn1-c1ccc(Cl)cc1,n,6.5µM,n,n,n,n
c1ccc(Cn2ncc3c(NCc4ccco4)ncnc32)cc1,n,n,n,n,n,n
CC1CCN(S(=O)(=O)c2ccc3c(c2)N(CC(=O)NCCCN2CC(C)CC(C)C2)C(=O)CS3)CC1 (centres undefined),n,n,n,n,n,n
CCCCN1C(=O)C(O)(CC(=O)c2c(C)n[nH]c2C)c2cc(Br)ccc21 (centres undefined),n,n,n,n,n,n
O=C(NCC1CCCCC1)c1ccc(Br)o1,x,n,n,x,n,n
CCCCn1nnnc1SCC(=O)Nc1sc2c(c1C#N)CCCC2,u,11µM,n,n,n,n
OC[C@H]1O[C@H](OCCc2ccc(O)cc2)[C@H](O)[C@@H](O)[C@@H]1O,x,n,n,x,n,n
CC(=O)Nc1ccc(N(C(=O)CNC(=O)c2ccco2)C(C(=O)NCc2ccco2)c2ccccc2F)cc1 (centres undefined),n,n,n,n,n,n
COc1ccc(C2C(=O)N(C3CCCCC3)CC(=O)N2CCc2ccc(OC)c(OC)c2)cc1 (centres undefined),x,x,x,x,n,x
C=CCN(C(=O)CSC1=NC(=O)CN1C(C)=O)c1nc(C)c(-c2ccccc2)s1,13µM,12µM,n,u,u,n
COc1cccc(/C=C/C(=O)OCC(=O)Nc2cc(S(=O)(=O)N3CCOCC3)ccc2C)c1,n,n,n,n,n,n
CCOC(=O)c1sc(-c2ccc(C(F)(F)F)cc2)nc1O,u,16.4µM,16.4µM,n,u,n
CNC(=O)c1c(I)c(C(=O)NCC(=O)Nc2c(I)c(C(=O)O)c(I)c(C(=O)NCCO)c2I)c(I)c(N(C)C(C)=O)c1I,n,n,n,n,n,n
C/C(=C\C(=O)c1ccc(Cl)s1)N(C)C,7.1µM,n,n,u,n,n
SMILES,RORg inh,MCF10A rereplic,SW480 rereplic,VP16 counter,Chronic BCR inh,Giardia kill
Cc1cccc(-c2nc(=S)c3c(n2Cc2ccco2)CCCC3)c1,11µM,n,u,u,u,n
CC(C)(C)NC(=O)CN1CCCN(C(=O)c2cccc(S(=O)(=O)N3CCc4ccccc43)c2)CC1,x,n,n,x,n,n
COC(=O)c1ccccc1Sc1ncnc2onc(C)c12,11µM,u,n,u,u,n
COc1ccccc1/C=C/c1nc(S(=O)(=O)c2ccccc2)c(N2CCC(C(N)=O)CC2)o1,n,u,18µM,n,n,n
C=CCc1cccc(/C=N/NC(=O)c2ccccc2Br)c1O,1.4µM,u,u,4µM,u,n
CCCNc1c(NS(=O)(=O)c2ccc(C3CCCCC3)cc2)c(=O)oc2ccccc12,n,12µM,u,n,n,n
